In PubChem BioAssay:
Activity calls are given as the source filed them. Unless noted, no rule for the calls is given here.

Key:
[1] = A549 cell viability effects, profiling panel, calcein-AM fluorescence, 48 h, basal (AID 1162); conditions: higher = more signal; also: test concentration not given here
[2] = adipocyte viability effects, profiling panel, cell-based, 3T3-L1 adipocytes, calcein-AM fluorescence, 48 h, basal (AID 1163); conditions: 3T3-L1 adipocytes viability, higher = more signal; also: test concentration not given here
[3] = HepG2 cell viability effects, profiling panel, calcein-AM fluorescence, 48 h, basal (AID 1164); conditions: higher = more signal; also: test concentration not given here
[4] = MM1S cell viability effects, profiling panel, calcein-AM fluorescence, 48 h, basal (AID 1165); conditions: higher = more signal;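 also: viability of MM1S multiple myeloma cells under basal unstimulated conditions; test concentration not given here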
[5] = basal RPMI8226 viability, no added stimulus, profiling panel, cell-based, calcein-AM fluorescence, 48 h, PK04 Diversity Set (AID 1166); conditions: RPMI8226 myeloma viability, higher = more signal;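 also: cells grown under basal conditions without added stimulus; test concentration not given here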
[6] = basal HepG2 mitochondrial membrane potential changes, profiling panel, cell-based, JC-1 fluorescence, 24 h, 100 nL compound (AID 1167); conditions: higher = more signal; also: test concentration not given here
[7] = basal 3T3-L1 adipocyte mitochondrial potential changes, profiling panel, cell-based, JC-1 fluorescence, 3T3-L1 adipocytes, 24 h, 100 nL compound (AID 1168); conditions: JC-1 mitochondrial fluorescence, higher = more signal, called active from +8 up or from −8 down; also: test concentration not given here
[8] = basal RPMI8226 mitochondrial membrane potential changes, profiling panel, cell-based, JC-1 fluorescence, 24 h, 100 nL compound (AID 1169); conditions: RPMI8226 myeloma, JC-1 mitochondrial potential fluorescence, higher = more signal; also: test concentration not given here
[9] = basal MM1S mitochondrial membrane potential changes, profiling panel, cell-based, JC-1 fluorescence, 24 h, 100 nL compound (AID 1170); conditions: higher = more signal; also: test concentration not given here
[10] = A549 lung cancer cell viability effects, profiling panel, resazurin fluorescence, 24 h, PK04 Diversity Set (AID 1171); conditions: higher = more signal, called active from +8 up or from −8 down; also: test concentration not given here
[11] = HepG2 liver cancer cell viability effects, profiling panel, resazurin fluorescence, 24 h, PK04 Diversity Set (AID 1172); conditions: higher = more signal; also: test concentration not given here
[12] = basal S. cerevisiae growth modulation, no modifier, primary screen, OD600, strain BY4716, 24 h, basal condition (AID 1173); conditions: OD600, 24 h, higher = more signal, called active from +8 up or from −8 down
[13] = MM1S myeloma cell viability, profiling panel, resazurin fluorescence, basal, 24 h, PK04 Diversity Set (AID 1174); conditions: higher = more signal, called active from +8 up or from −8 down;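 also: MM1S multiple myeloma cell line; test concentration not given here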
[14] = target: Dihydroorotate dehydrogenase (quinone), mitochondrial (Plasmodium falciparum (isolate 3D7)) (UniProt Q08210); assay: PfDHODH enzyme inhibitors, primary screen, biochemical, C-terminal His tag, absorbance 600 nm (AID 1175); conditions: DCIP absorbance 600 nm, higher = more signal, called active from +8 up or from −8 down;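 also: recombinant parasite enzyme with a five histidine tag at its C terminus; test concentration not given here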
Sequence of Dihydroorotate dehydrogenase (quinone), mitochondrial (Plasmodium falciparum (isolate 3D7)) (Q08210 whole entry, looked up): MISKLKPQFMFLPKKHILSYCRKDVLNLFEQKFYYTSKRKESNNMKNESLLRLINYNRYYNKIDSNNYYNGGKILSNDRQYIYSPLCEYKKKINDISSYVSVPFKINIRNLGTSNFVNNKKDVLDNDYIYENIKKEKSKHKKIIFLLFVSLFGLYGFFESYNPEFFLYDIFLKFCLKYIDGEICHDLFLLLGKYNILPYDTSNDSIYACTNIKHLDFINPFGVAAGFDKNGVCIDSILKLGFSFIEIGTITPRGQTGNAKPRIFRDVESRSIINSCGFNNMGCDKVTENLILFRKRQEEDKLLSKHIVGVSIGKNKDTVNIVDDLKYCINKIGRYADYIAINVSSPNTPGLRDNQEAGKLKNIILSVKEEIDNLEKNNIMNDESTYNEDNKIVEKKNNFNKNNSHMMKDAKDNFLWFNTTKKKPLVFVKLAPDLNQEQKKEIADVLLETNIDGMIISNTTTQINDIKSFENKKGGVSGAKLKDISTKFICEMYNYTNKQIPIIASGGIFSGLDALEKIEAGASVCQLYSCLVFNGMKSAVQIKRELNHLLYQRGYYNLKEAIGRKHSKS

[15] = P. aeruginosa biofilm formation inhibitors, primary screen, strain PAO1, LB-PBS medium, absorbance 600 nm (AID 1176); also: test concentration not given here; conditions: P. aeruginosa PAO1 growth/biofilm, A600, 12 h; higher = more signal
[16] = S. cerevisiae RM11-1a growth modifiers, primary screen, strain RM11-1a, OD600, basal, 24 h (AID 1177); conditions: OD600, 24 h, higher = more signal, called active from +8 up or from −8 down;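 also: cultures grown under basal conditions with no added stressor; test concentration not given here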
[17] = E. coli acrAB mutant growth effects, primary screen, E. coli filamentation inducers, strain DRC39, OD650, 24 h (AID 1178); conditions: higher = more signal, called active from +8 up or from −8 down;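 also: growth measured as culture turbidity by optical density at 650 nm; test concentration not given here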
[18] = E. coli acrAB mutant growth effects, primary screen, E. coli filamentation inducers, strain DRC39, OD650, 48 h (AID 1179);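 also: screen aims at cell division blockers that make cells filament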; conditions: E. coli DRC39 delta-acrAB growth, higher = more signal, called active from +8 up or from −8 down
[19] = RPMI8226 myeloma cell viability, profiling panel, resazurin fluorescence, basal, 24 h, PK04 Diversity Set (AID 1180); conditions: higher = more signal;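 also: RPMI8826 multiple myeloma cell line at 5000 cells per well; test concentration not given here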
[20] = target: E3 ubiquitin-protein ligase XIAP (Homo sapiens) (UniProt P98170); assay: XIAP binders, primary screen, biophysical, small-molecule microarray, fluorescence 635 nm (AID 1181); conditions: small-molecule microarray binding, higher = more signal;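 also: score merges 667 nm emission and signal to noise over triplicate slides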
Sequence of E3 ubiquitin-protein ligase XIAP (Homo sapiens) (P98170 whole entry, looked up): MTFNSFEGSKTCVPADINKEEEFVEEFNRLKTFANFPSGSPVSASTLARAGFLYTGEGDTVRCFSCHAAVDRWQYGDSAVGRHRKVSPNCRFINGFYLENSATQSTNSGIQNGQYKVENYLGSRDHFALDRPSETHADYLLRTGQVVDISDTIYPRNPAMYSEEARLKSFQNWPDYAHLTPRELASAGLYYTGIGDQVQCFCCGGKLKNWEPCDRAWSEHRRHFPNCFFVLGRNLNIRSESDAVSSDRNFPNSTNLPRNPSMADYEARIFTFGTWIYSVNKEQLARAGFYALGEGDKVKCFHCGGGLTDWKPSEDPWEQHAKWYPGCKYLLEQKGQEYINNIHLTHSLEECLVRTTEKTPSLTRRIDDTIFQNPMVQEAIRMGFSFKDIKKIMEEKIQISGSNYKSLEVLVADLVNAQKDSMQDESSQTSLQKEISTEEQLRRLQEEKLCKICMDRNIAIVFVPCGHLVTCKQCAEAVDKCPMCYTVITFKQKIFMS

| SMILES | z-score [1] | z-score [2] | z-score [3] | z-score [4] | z-score [5] | z-score [6] | z-score [7] | z-score [8] | z-score [9] | z-score [10] | z-score [11] | z-score [12] | z-score [13] | composite z-score [14] | z-score [15] | z-score [16] | z-score [17] | z-score [18] | z-score [19] | composite z-score [20] |
| --- | --- | --- | --- | --- | --- | --- | --- | --- | --- | --- | --- | --- | --- | --- | --- | --- | --- | --- | --- | --- |
| COC(=O)[C@@]1(Cc2ccc(OC)cc2)[C@H]2c3cc(C(=O)N4CCCC4)n(C[C@H](O)CO)c3C[C@H]2CN1C(=O)c1ccccc1 | -0.892 | -0.113 | 0.255 | -1.05 | 0.197 | 1.76 | 0.585 (inactive) | 0.933 | -1.03 | 0.336 (inactive) | -0.0006 | 1.92 (inactive) | -0.579 (inactive) | -0.475 (inactive) | -0.306 (inactive) | 1.04 (inactive) | 0.305 (inactive) | 0.644 (inactive) | -0.595 | -0.0251 |
| CC(C)(C)OC(=O)CC[C@@]1(C(=O)N2CCOCC2)N=C(c2ccc(OCCCO)cc2)O[C@@H]1c1ccccc1N=[N+]=[N-] | 0.962 | 0.122 | 0.169 | -0.49 | 0.338 | 2.09 | 5.5 (inactive) | -0.499 | -1.03 | 0.716 (inactive) | 0.725 | 0.297 (inactive) | -0.894 (inactive) | 0.668 (inactive) | -0.596 (inactive) | 1.1 (inactive) | 0.611 (inactive) | 1.52 (inactive) | 0.066 | 0.205 |
| O=C1O[C@H](c2ccccc2)[C@H](c2ccccc2)N2[C@H]1[C@@H](C(=O)N1CCCCCCC1)[C@]1(C(=O)Nc3ccc(C#CC4=CCCCC4)cc31)[C@H]2c1ccc(O)cc1 | -0.674 | 1.01 | -0.0827 | -0.181 | -0.773 | -1.28 | 0.634 (inactive) | -0.179 | -1.28 | 0.327 (inactive) | 0.693 | -0.63 (inactive) | -0.693 (inactive) | -0.744 (inactive) | 0.485 (inactive) | -0.668 (inactive) | -0.182 (inactive) | -1.53 (inactive) | -0.0437 | 3.33 |
| COc1ccc([Si](C)(C)[C@H]2[C@H](CC(=O)N3Cc4ccccc4C[C@H]3CO)O[C@@]3(C(=O)N(Cc4cccc(I)c4)c4ccccc43)[C@@H]2C)cc1 | -0.817 | 0.0894 | -0.693 | -2.42 | -4.12 | 1.33 | 0.814 (inactive) | -1.06 | -0.605 | -1.84 (inactive) | -0.779 | -1.08 (inactive) | -2.22 (inactive) | -1.01 (inactive) | 1.13 (inactive) | 1.55 (inactive) | 0.517 (inactive) | -0.152 (inactive) | -1.59 | -0.157 |
| C=CCN1C(=O)[C@@]2(O[C@@H](CCO)[C@H]([Si](C)(C)c3ccc(OC)cc3)[C@H]2C)c2cc(N3C(=O)COc4ccccc43)ccc21 | -3.41 | -0.967 | -4.72 | -2.74 | -4.33 | -2.17 | 2.78 (inactive) | -1.01 | -2.24 | -5.02 (inactive) | -6.28 | 0.445 (inactive) | -8.85 (active) | 0.428 (inactive) | -0.258 (inactive) | 3.31 (inactive) | 1.09 (inactive) | 0.338 (inactive) | -6.27 | -0.031 |
| [N-]=[N+]=Nc1ccccc1[C@@H]1OC(c2ccc(OCCCO)cc2)=N[C@]1(CCS(=O)(=O)c1ccccc1)C(=O)N1CCCCC1 | -0.564 | -0.56 | -0.0675 | -0.92 | -0.739 | -0.827 | 0.0238 (inactive) | -0.881 | -0.923 | -0.127 (inactive) | -0.644 | 1.69 (inactive) | -1.66 (inactive) | 1.06 (inactive) | 0.687 (inactive) | 2.08 (inactive) | -0.0955 (inactive) | -0.933 (inactive) | -1.81 | -0.202 |
| O=C1C2C=CC(C(O)c3cccc4ccccc34)N(n3cnnc3)C2C(=O)N1Cc1ccccc1 (stereo not given) | -0.986 | -0.06 | -1.6 | -0.467 | -1.81 | -1.23 | -1.18 (inactive) | -0.0245 | -0.0153 | -0.522 (inactive) | -0.447 | -17.4 (active) | -1.24 (inactive) | -2.08 (inactive) | -0.128 (inactive) | -23.2 (active) | -1.24 (inactive) | -1.14 (inactive) | -1.07 | -0.0421 |
| C=CCNC(=O)[C@H]1[C@@H]2C(=O)O[C@@H](c3ccccc3)[C@@H](c3ccccc3)N2[C@@H](c2ccc(OCCO)cc2)[C@]12C(=O)N(C(=O)OCCOC)c1ccc(C#CC3(O)CCCCCC3)cc12 | 1.13 | 1.61 | 0.388 | -0.963 | -2.4 | -0.898 | 1.71 (inactive) | -0.774 | -0.988 | 0.454 (inactive) | -0.162 | 1.33 (inactive) | -0.421 (inactive) | -1.08 (inactive) | 1.79 (inactive) | 2.43 (inactive) | -0.129 (inactive) | 1.16 (inactive) | 0.393 | -0.0999 |
| Cc1ccc(C(C)CC(O)C2C=CC3C(=O)NC(=O)C3N2Nc2ccccn2)o1 (stereo not given) | 0.378 | -0.671 | 1.37 | -0.333 | 0.635 | 0.117 | -0.0169 (inactive) | -0.263 | -0.408 | -0.793 (inactive) | -0.668 | 0.258 (inactive) | -1.19 (inactive) | 0.936 (inactive) | 1.04 (inactive) | 0.735 (inactive) | 0.168 (inactive) | 0.215 (inactive) | -0.355 | -0.127 |
